Test results from PubChem BioAssay.
Unmarked numbers belong to inactive results. The rule behind the calls is not given here.

target: Pantothenate synthetase (Mycobacterium tuberculosis (strain ATCC 25618 / H37Rv)) (UniProt P9WIL5); test: Coupled enzyme confirmation of inhibitors against recombinant Mtb PanC (AID 375); conditions: coupled enzyme assay; at 10 µM, hits give high values;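 note: 0% = full reaction with vehicle and 100% = no enzyme background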
Sequence (P9WIL5 whole entry, looked up): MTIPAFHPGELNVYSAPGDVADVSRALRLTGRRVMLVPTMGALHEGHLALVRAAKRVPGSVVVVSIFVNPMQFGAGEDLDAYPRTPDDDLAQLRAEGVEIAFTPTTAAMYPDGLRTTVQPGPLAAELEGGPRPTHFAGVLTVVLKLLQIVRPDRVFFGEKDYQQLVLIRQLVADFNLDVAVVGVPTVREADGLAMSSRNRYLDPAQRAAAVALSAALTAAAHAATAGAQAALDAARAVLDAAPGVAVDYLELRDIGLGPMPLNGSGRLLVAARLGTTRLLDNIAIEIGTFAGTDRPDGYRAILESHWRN

SMILES | inhibition [%]
O=C(Nc1cccnc1)c1ccc2c(c1)C(=O)N(Cc1cccnc1)C2=O | 0
O=C(CNCCC1=CCCCC1)Nc1ccccc1N1CCCCC1 | 0
CCOc1ccc(CNC(=O)C2CCCN(S(C)(=O)=O)C2)cc1OC (stereo not given) | 0
O=c1[nH]c2ccc(S(=O)(=O)N3CCN(C4CCCCC4)CC3)cc2[nH]c1=O | 1
Cc1nc2ccccc2c(=O)n1CC(=O)N1CCOCC1 | 2
Cc1c(C#N)sc2nc(-c3ccccc3)nc(N3CCCC3)c12 | 0
CCC1Oc2ccc(C)cc2N(CC(=O)NCCCN2CCCCC2CC)C1=O (stereo not given) | 4
COC(=O)CSC1=C(C#N)C(c2ccccc2)CC(=O)N1 (stereo not given) | 0
CN1/C(=C\C(=O)Nc2cccnc2)c2ccccc2CC1(C)C | 3
CCc1cccc2c3c([nH]c12)C(CC)(CC(=O)O)OCC3 (stereo not given) | 0
Cc1ccc2nc(/C(C#N)=N/O)[nH]c2c1 | 10
CNC(=O)CN(c1cc(C)ccc1OC)S(=O)(=O)c1ccc(C)cc1 | 3
CCC(C)NC(=O)CSC1=Nc2ccccc2C2=NC(CC(=O)NCc3ccccc3)C(=O)N12 (stereo not given) | 0
CNC(=O)c1c(O)c2cccc3c2n(c1=O)CC3 | 1
O=C(Nc1nc2ccc(S(=O)(=O)N3CCCC3)cc2s1)C1CCCO1 (stereo not given) | 0
Cc1ccc2c(c1)NC(=O)C(CC(=O)NCCCN1CCN(c3cc(Cl)ccc3C)CC1)O2 (stereo not given) | 1
CCCCCn1c(CN(C)Cc2ccccc2)nc2c1c(=O)n(C)c(=O)n2C | 1
CC(C)CN(CC(C)C)c1nc(N)c(C#N)c(CC#N)c1C#N | 0
CCn1c(=O)c(C(=O)Nc2cccnc2)c(O)c2ccccc21 | 0
C/C(N)=C(/C#N)C(=O)COC(=O)c1cc(C)n(-c2ccc(F)cc2)c1C | 2

SMILES | inhibition [%]
COc1ccccc1C(O)P(=O)(OC(C)C)c1ccc(N(C)C)cc1 (stereo not given) | 0
O=C(OCc1cc2ccccc2[nH]c1=O)c1ccco1 | 0
CC(=O)c1cccc(NC(=O)N2C3CCC2CC(O)(c2cccnc2)C3)c1 (stereo not given) | 0
CCOc1ccccc1NC(=O)CCSc1nc2n[nH]c(C)c2c(=N)n1-c1ccccc1Cl | 10
Cc1nc2ccc(NC(=O)N3CCSCC3)cc2s1 | 1
Cc1ccccc1-c1nc(CS(=O)(=O)CC(=O)NCc2ccccc2)c(C)o1 | 0
CC(=O)Nc1ccccc1OCC(=O)c1cc(C)n(Cc2cccs2)c1C | 0
CC(Sc1nnc(-c2cc3ccccc3o2)n1-c1ccccc1)C(=O)O (stereo not given) | 12
COCCn1nnnc1C(C(C)C)N1CCN(C(=O)c2ccco2)CC1 (stereo not given) | 0
CN(C)C(=O)N1CCC(C(=O)NC2CCCCCCC2)CC1 | 0
CCOC(=O)c1oc2ccccc2c1CSc1nnnn1-c1ccc(OC)cc1 | 1
COCCn1nnnc1CN(CCCN1CCOCC1)Cc1cc2c(C)ccc(C)c2[nH]c1=O | 0
CC(=O)NC1(c2nnnn2CCOC(=O)Nc2ccc(Cl)cc2)CCCCC1 | 1
CCOC(=O)N1CCC(c2cc(=O)n3[nH]cc(C(=O)OC)c3n2)CC1 | 0
c1ccc(-c2cc(CSc3nc4ccccc4[nH]3)on2)cc1 | 0
NC(=O)C1CCN(c2nc(-c3ccccc3)nc3ccccc23)CC1 | 0
Cc1onc(-c2c(Cl)cccc2Cl)c1C(N)=O | 0
CCOC(=O)CSc1nc(C)c(C(=O)OCC)s1 | 0
CCOC(=O)c1sc2nc(NC(=O)C(C)(C)C)sc2c1C | 8
Cc1cccc2cc(C(c3nnnn3C(C)(C)C)N3CCN(C(=O)c4ccco4)CC3)c(=O)[nH]c12 (stereo not given) | 6
